Data: PubChem BioAssay AID588342 (National Center for Advancing Translational Sciences (NCATS), 2011)
Values joined by “and” are separate entries in the source; they are usually repeats but may differ in a detail not shown here. Equal values may be shown once. Screen size: about 360,000 compounds; about 25,000 (6.9%) were called active. About 9% were inconclusive and are not listed. Only a selection was taken, and actives are over-represented in it overall. Unmarked numbers belong to inactive results. Calls follow the shape of the dose curve; as a rule, active = well fitted inhibition curve with a large enough effect; inconclusive = small, poorly fitted or top-dose-only effect; inactive = flat fitted curve, though single readings scatter.

Target: Luciferin 4-monooxygenase (Photinus pyralis) (UniProt P08659)
Sequence (P08659 whole entry, looked up): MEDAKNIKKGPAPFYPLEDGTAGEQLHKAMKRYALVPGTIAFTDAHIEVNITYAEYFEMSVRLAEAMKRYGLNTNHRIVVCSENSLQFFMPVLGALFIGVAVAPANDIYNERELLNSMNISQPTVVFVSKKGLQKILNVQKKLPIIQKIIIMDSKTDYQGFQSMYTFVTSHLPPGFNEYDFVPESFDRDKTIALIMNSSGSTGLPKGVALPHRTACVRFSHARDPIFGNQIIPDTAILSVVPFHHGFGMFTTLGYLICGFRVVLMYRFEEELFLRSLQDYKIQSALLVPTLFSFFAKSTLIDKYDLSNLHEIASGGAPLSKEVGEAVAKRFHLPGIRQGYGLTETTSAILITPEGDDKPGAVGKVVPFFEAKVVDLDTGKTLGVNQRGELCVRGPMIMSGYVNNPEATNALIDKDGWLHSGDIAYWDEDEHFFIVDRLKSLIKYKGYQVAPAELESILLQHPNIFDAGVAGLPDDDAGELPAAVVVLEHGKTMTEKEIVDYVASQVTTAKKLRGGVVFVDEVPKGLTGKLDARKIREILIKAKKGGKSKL
Assay: qHTS profiling assay for firefly luciferase inhibitor/activator using purifed enzyme and Km concentrations of substrates (counterscreen for miR-21 project); also: nearly all actives have a fitted effect of over 55% in size;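 as to activity change, negative = inhibition: plate controls were vehicle for no effect and reference inhibitor for full effect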
Conditions: purified FLuc, luminescence inhibition; series mostly up to 57.5 µM; activity change, negative = inhibition: at the top concentration
Summary of the method: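 Biochemical qHTS of compounds, final roughly 60 µM downward over six points, against 10 nM purified firefly luciferase using Km concentrations of substrates (10 uM D-luciferin, 10 uM ATP) in Tris acetate pH 7.5 buffer; luminescence output.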
Potency is read from the fitted curve at half-maximal effect.

| SMILES | activity change, negative = inhibition | Potency |
| --- | --- | --- |
| CCOc1ccc(CCNC(=O)COC(=O)c2ccc(F)c(S(=O)(=O)N3CCOCC3)c2)cc1OCC | 0.0182% |  |
| COc1cccc(C(=O)NC(=O)Nc2ccc(-c3cc(C(F)(F)F)nn3-c3ccccc3)cc2)c1 | -3.37% |  |
| Cc1ccc2c(c1)N(C(=O)Nc1ccc(Br)cc1F)CCO2 | 0.456% |  |
| Cc1cc(OC(=O)c2ccccc2Cl)ccc1N1C(=O)CCC1=O |  | 5.36 µM (active) |
| Cc1ccc(CC(=O)Nc2ccc(S(=O)(=O)N3CCOCC3)cc2)cc1C | -1.84% |  |
| Cn1c(=O)n(Cc2ccco2)c(=N)c2c3c(sc21)CCCC3 | -1.02% |  |
| CC(C)CCNC(=O)CSc1nc2ccccc2nc1Cc1ccc(Cl)cc1 | -4.71% |  |
| Oc1ccccc1-c1cc(-c2ccc(Cl)cc2)n[nH]1 |  | 0.953 µM (active) |
| O=C(CSCc1ccc(Cl)cc1)N1CCN(Cc2ccc3c(c2)OCO3)CC1 | 1.28% |  |
| Cc1ccc(Cl)cc1N1CCN(C(=O)CN2C(=O)COc3ccc(S(=O)(=O)N4CCOCC4)cc32)CC1 | -0.641% |  |
| Cc1cc(N=Nc2ccc3ccccc3c2)ccc1O |  | 1.35 µM (active) |
| Cn1cccc1C(=O)N1CCc2ccccc2C1 | -6.68% |  |
| O=C(NCc1ccccc1Cl)c1csc2c1CCCCC2 | -13.1% |  |
| CCOc1cc(-c2nnc(SCC(=O)NC3CCCCC3)nc2-c2ccc(OC)c(OCC)c2)ccc1OC | 2.92% |  |
| CN(C)c1ccc(C=C2C(=O)OC3(CCCC3)OC2=O)cc1 |  | 23.9 µM (active) |
| COc1ccc(OCCCC(=O)NCCc2ccccc2)cc1 | 2.74% |  |
| CC(=O)Nc1cccc(NC(=O)CSc2nccn2Cc2ccc3c(c2)OCO3)c1 | -7.66% |  |
| Cc1ccccc1NC(=O)Cc1nc(COC(=O)c2ccc(C(F)(F)F)cc2)cs1 | 3.93% |  |
| COc1ccc(C(=O)Nc2ccc(-n3nncc3-c3ccccc3)cc2)cc1OC | -9.43% |  |
| O=C(CCc1ccccc1F)N1CCN(c2ccccc2)CC1 | 3.75% |  |
| CCOc1ccc(N(CC)C(=O)c2noc3c2COc2ccc(C)cc2-3)cc1 | -2.9% |  |
| CCOc1ccc(/C=C(\C#N)c2nc3ccccc3c(=O)[nH]2)cc1OC | -4.72% |  |
| CC1CCCCC1NC(=O)COC(=O)Cc1ccc(Cl)cc1 (configuration not stated) | -1.87% |  |
| COc1ccc(C(CC(=O)Nc2ccc(C)cc2)NC(=O)C(F)(F)F)cc1 (configuration not stated) | -2.17% |  |
| Cn1c(CNc2nc(-c3ccccc3)cs2)nnc1SCC(=O)c1ccccc1 | -0.577% |  |

| SMILES | activity change, negative = inhibition | Potency |
| --- | --- | --- |
| CC(=O)N1CCc2cc(S(=O)(=O)NC(Cc3ccccc3)C(=O)NCc3ccc(C)cc3)ccc21 (configuration not stated) | -11.7% |  |
| O=C(c1ccccc1)c1ccc(C(=O)N2CCN(c3ccccc3)CC2)cc1 | 4.16% |  |
| Cc1cc2nc(C)n(CCCNC(=O)Nc3ccccc3)c2cc1C | 1.77% |  |
| CC(=O)Nc1ccc(NC(=S)NC(=O)/C=C/c2ccccc2)cc1 | -0.139% |  |
| O=C(Nc1ccc(-c2ccc3nncn3n2)cc1)C1CCCCC1 |  | 26.9 µM (active) |
| COC(=O)C1=C(C)NC(=O)/C1=C/c1ccc(CNS(=O)(=O)c2ccc(C)cc2)o1 | 2.37% |  |
| CC(Oc1ccccc1[N+](=O)[O-])C(=O)N/N=C/c1ccoc1 (configuration not stated) | 2.82% |  |
| O=C(O)Cc1ccc(NC(=O)c2cccs2)cc1 |  | 12 µM (active) |
| Cc1ccccc1CNC(=O)CSc1nnc(C)c2c(C)n(-c3ccccc3)nc12 | -17% |  |
| O=C(/C=C/c1ccco1)Nc1ccc(Oc2ccccc2)cc1 |  | 6.01 µM (active) |
| CC(=O)c1sc(N)nc1C | 2.76% |  |
| Cc1cccc(NC(=O)/C=C/c2ccc3c(c2)OCO3)n1 |  | 0.849 µM (active) |
| Cc1nnc(C)n1-c1ccc(C(=O)Nc2cccc(Br)c2)cc1 | -0.53% |  |
| COc1cc(OC)cc(-c2nnc(N(C)C(=O)c3ccncc3)s2)c1 | -0.199% |  |
| Brc1ccc(-c2noc(-c3ccccc3)n2)o1 |  | 2.13 µM (active) and 1.35 µM (active) |
| Cc1nnsc1C(=O)NCc1c(F)cccc1Cl | -1.24% |  |
| COc1ccc(C)cc1NC(=O)c1ccc(-c2ccc(C(C)=O)cc2)o1 | -11.1% |  |
| O=C(Nc1ccccc1)c1ccc2c(c1)OCO2 |  | 12 µM (active) |
| COc1ccc(Br)cc1CNC(=O)c1cc(=O)[nH]c2ccc(S(=O)(=O)N3CCCC3)cc12 | -0.37% |  |
| CCN(CC)C(=O)c1nc[nH]c1C(=O)N(C)Cc1ccccc1 | -1.26% |  |
| COc1ccccc1CNc1nc2ccc(Cl)cc2n2cnnc12 |  | inactive |
| Cc1cc(C)nc(N/N=C/c2ccncc2)n1 | 4.25% |  |
| O=C(Cc1ccc(Cl)cc1)NCC(c1cccs1)S(=O)(=O)c1ccc(Cl)cc1 (configuration not stated) | -14.2% |  |
| N#C/C(=C\c1ccccc1F)c1nc2ccccc2c(=O)[nH]1 | 7.06% |  |
| N#Cc1nc(Cc2ccccc2)oc1NCCc1ccccc1 |  | 16.9 µM (active) |

| SMILES | activity change, negative = inhibition | Potency |
| --- | --- | --- |
| CC(Sc1nc(-c2ccccc2)cc(C(F)(F)F)n1)C(=O)Nc1ccc2c(c1)OCO2 (configuration not stated) | 0.268% |  |
| CC(C)OCCCNc1ncnc2c1[nH]c1ccc(F)cc12 |  | 15.1 µM (active) |
| Cc1cccc(-n2cnc(C(=O)NNC(=S)Nc3ccccc3)c2)n1 | -17.5% |  |
| CCOC(=O)c1ccc2c(c1)N(Cc1cccc(OC)c1)C(=O)c1ccccc1S2(=O)=O | 4.9% |  |
| Cn1ccnc1SCC(=O)Nc1ccc2c(c1)OCCO2 |  | 23.9 µM (active) |
| CCc1ccc(CN(C)Cc2nc(Cc3ccccc3)no2)nc1 | 3.54% |  |
| Cc1ccc(OC(=O)CSc2nnc(-c3cccs3)o2)cc1 | -2.44% |  |
| COc1cccc(Nc2ncccc2C(=O)O)c1 |  | 19 µM (active) |
| CN(C)c1ccc(/C=N/NC(=O)C(O)c2ccc(Br)cc2)cc1 (configuration not stated) | -17.4% |  |
| CCOc1ccc(Nc2c(S(=O)(=O)c3ccccc3)cnc3ccccc23)cc1 | -10.5% |  |
| COC(=O)c1cccnc1NC(=S)NC(C)C | -19% |  |
| O=C(CN1C(=O)CC(c2ccccc2)S(=O)(=O)c2ccccc21)NC1CCCC1 (configuration not stated) | -2.16% |  |
| Cc1ccc(C)c(Cn2c(CCCNC(=O)C3CCCCC3)nc3ccccc32)c1 | 5.68% |  |
| O=C(c1cccc(Br)c1)N1CCN(C2=NS(=O)(=O)c3ccccc32)CC1 | 0.454% |  |
| CC(=O)OCCN(CCCn1c(-c2ccncc2)nc2ccccc21)c1nc(-c2ccc(C)cc2)cs1 | 1.22% |  |
| CC(C)(C)[Si](OCC[C@@H]1C[C@@]1(C)[C@@H](NP(=O)(c1ccccc1)c1ccccc1)c1ccccc1)(c1ccccc1)c1ccccc1 | 1.82% |  |
| CC(=O)c1ccc(S(=O)(=O)N2CCN(C(=O)/C=C/c3ccc4ccccc4n3)CC2)cc1 | 4.51% |  |
| O=C1C2C3C=CC(C3)C2C(=O)N1c1ccc(S(=O)(=O)Nc2nccs2)cc1 (configuration not stated) | 0.747% |  |
| CN(C)c1ccc(N/C=C/C(=O)C(F)(F)F)cc1 |  | 10.7 µM (active) |
| CC(C)(C)OC(=O)N1CCC(c2c(C(=O)NCCc3ccsc3)cnn2-c2ccc(F)cc2F)CC1 | -7.33% |  |
| Cc1ccc(C(=O)OCC(=O)NCc2cc(C)c(O)c(C)c2)cc1S(=O)(=O)N1CCCCC1 | -2.52% |  |
| COc1ccc(CCC(=O)NCCc2csc(-c3ccc(Cl)cc3)n2)cc1 | -10.6% |  |
| COc1ccc(CCNC(=O)CCCn2c(=O)c3ccccc3n(Cc3ccc(C)cc3)c2=O)cc1OC | 4.24% |  |
| COc1cccc(N2CC(NC(=O)/C=C\c3ccccc3)CC2=O)c1 (configuration not stated) | 1.08% |  |
| COc1cccc(-n2c(SCC(=O)c3c[nH]c4ccccc34)nc3ccccc3c2=O)c1 | 3.3% |  |

| SMILES | activity change, negative = inhibition | Potency |
| --- | --- | --- |
| COc1ccc(NC(=O)Cn2c(=O)n(CCC(C)C)c(=O)c3cccnc32)cc1Cl | -2.93% |  |
| COc1ccc(C2(Nc3cccc(F)c3)C(=O)c3ccccc3C2=O)cc1 | 1.56% |  |
| Cc1cccc(C(=O)Nc2ccc(-c3nc4ncccc4o3)cc2C)c1 | -1.32% |  |
| CCc1ccc(-n2nc(C)c3c(C)cc(=O)n(CC(=O)Nc4ccc(F)cc4C)c32)cc1 | 1.92% |  |
| Cc1ccc(C(=O)Nc2ccc3c(c2)OCO3)cc1S(=O)(=O)N1CCCCC1 |  | 16.9 µM (active) |
| O=C(CC(c1cccs1)N1Cc2ccccc2C1=O)Nc1ccc(F)cc1F (configuration not stated) | -8.01% |  |
| O=C(CSc1nnc(N2CCOCC2)n1-c1cccc(F)c1)N1CCN(c2ccccn2)CC1 | 1.86% |  |
| Cc1sc2nc(CC(N)=O)[nH]c(=O)c2c1-c1ccccc1 | 2.11% |  |
| COc1ccc(-c2nc(Cn3c(=O)cc(C)c4c(C)nn(-c5ccccc5)c43)c(C)o2)c(OC)c1 | 0.0062% |  |
| Cn1c(CCN2CCCCCC2)nc2cc(NC(=O)Nc3ccccc3)ccc21 |  | 21.3 µM (active) |
| Cc1ccn(CCC(=O)N2c3ccccc3CC2C)n1 (configuration not stated) | 0.985% |  |
| COc1ccc(CC2c3cc(OC)c(OC)cc3CC[N+]2(C)CCC(=O)OCCCCCOC(=O)CC[N+]2(C)CCc3cc(OC)c(OC)cc3C2Cc2ccc(OC)c(OC)c2)cc1OC (configuration not stated) | 1.46% |  |
| Cc1noc(C)c1-c1ccc2ncnc(NC(C)c3ccco3)c2c1 (configuration not stated) | 1.6% |  |
| CC(=O)Nc1cccc(-c2nc3ccccc3s2)c1C |  | 6.01 µM (active) |
| Cc1ccc(-c2cn(S(=O)(=O)c3cccc([N+](=O)[O-])c3)nc2N)cc1 | 0.0034% |  |
| CC(=O)Nc1ccc(NC(=O)c2cc3sccc3n2Cc2ccc(F)cc2)cc1 | -7.58% |  |
| O=C(Nc1ccc(C(=O)N2CCCCC2)cc1)c1cccc([N+](=O)[O-])c1 | -9.29% |  |
| CCC(C(=O)OCC(=O)Nc1ccc(C(=O)Nc2ccc(OC)cc2)cc1)c1ccccc1 (configuration not stated) | -15.7% |  |
| O=C1CSC2(C(=O)N(Cc3ccccc3)c3ccccc32)N1c1cccc(F)c1 (configuration not stated) | -3.19% |  |
| Cc1cc(C)cc(NC(=O)CSc2nc3nccnc3c(=O)n2CCc2c[nH]c3ccccc23)c1 | -6.41% |  |
| N#CC(C#N)=CN=c1ccn(Cc2ccc(Cl)cc2Cl)cc1 | 0.66% |  |
| CCOC(=O)c1c(NC(=O)c2ccc(N3CCOCC3)c([N+](=O)[O-])c2)sc(C)c1C | 0.104% |  |
